In the library only some 1.4% were active in any assay of this set; here they are far more common.
rTrxR1 inhibitor: inhibitors of rat thioredoxin reductase 1 | O89049 | recombinant rTrxR1, NADPH fluorescence consumption, selenite substrate | Potency, µM (titrated, usually from 114 µM), for inactives: at the top dose activity change, negative = inhibition, usual class: inhibitors | actives 1% (n = 390,000); further: potency means the concentration at half of the fitted maximal effect; on the % scale 0 is the no-effect control and ±100 the full control effect; nearly all actives have a fitted effect of over 65% in size
Target sequence (O89049 whole entry, looked up): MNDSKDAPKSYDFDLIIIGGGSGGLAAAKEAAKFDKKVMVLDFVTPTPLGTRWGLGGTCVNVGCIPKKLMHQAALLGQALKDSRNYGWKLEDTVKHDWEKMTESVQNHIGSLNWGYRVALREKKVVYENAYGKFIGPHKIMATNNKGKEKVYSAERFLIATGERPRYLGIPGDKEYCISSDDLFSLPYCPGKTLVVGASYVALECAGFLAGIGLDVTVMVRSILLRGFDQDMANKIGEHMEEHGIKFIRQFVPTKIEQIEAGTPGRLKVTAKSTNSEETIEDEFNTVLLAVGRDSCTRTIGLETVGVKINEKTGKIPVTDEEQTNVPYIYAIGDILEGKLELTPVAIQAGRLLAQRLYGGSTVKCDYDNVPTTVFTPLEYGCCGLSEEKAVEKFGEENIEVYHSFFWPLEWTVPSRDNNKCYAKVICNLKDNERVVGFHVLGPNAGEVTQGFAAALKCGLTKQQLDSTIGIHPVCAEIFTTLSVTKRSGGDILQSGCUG
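Rat TrxR1 (90 nM in the dispensed reagent) was pre-reduced with 400 uM NADPH for 5 min at room temperature, then incubated with compound for 15 min. After 400 uM selenite was added, NADPH fluorescence (Ex 340/Em 450 nm) was followed for 8 min.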
Pin1 inh: inhibitors of human Pin1; Q13526; Pin1 FP peptide displacement, HiFluor488, 10 min; Potency, µM (titrated, usually from 115 µM), for the others: at the highest dose activity, negative = inhibition, usual class: inhibitors; actives 0.009% (n = 390,000); active means well fitted inhibition curve with a large enough effect in the polarisation, with a control signal flat, not every such curve was filed as active; inconclusive means small, poorly fitted or top-dose-only effect, or effect the other way, or a change in a side signal; inactive means no such curve, though single readings can be large or run the other way; the % refers to the polarisation; further: potency means the concentration at half of the fitted maximal effect; on the % scale 0 is the no-effect control and ±100 the full control effect
Target sequence (Q13526 whole entry, looked up): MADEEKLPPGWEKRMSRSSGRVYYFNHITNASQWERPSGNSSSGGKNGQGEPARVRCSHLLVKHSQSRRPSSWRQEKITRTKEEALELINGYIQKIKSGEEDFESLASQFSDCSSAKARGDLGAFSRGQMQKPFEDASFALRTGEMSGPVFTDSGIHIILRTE
AT treatment: potential ataxia-telangiectasia treatments restoring KAP-1 phosphorylation; F2112 A-T fibroblasts, KAP-1 phosphorylation AlphaLISA; neocarzinostatin DNA damage 30 min before lysis; Potency, µM (titrated, usually from 57.5 µM), for the others: at the highest dose activation, usual class: activators; actives 0.19% (n = 320,000); AID 485349; further: potency means the concentration at half of the fitted maximal effect; % of control where 0% means no effect; nearly all actives have a fitted effect of over 45% in size
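ATM-like activity read as KAP-1 phosphorylation via AlphaLISA donor/acceptor antibody pairs after lysis and 6 hr at 25C. Cells were ATM-null patient fibroblasts (F2112, hTERT), dosed 60 min, then exposed to the DSB inducer NCS for 30 min.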
TrxR1 substrate: is turned over as a substrate by rat TrxR1 | purified TrxR1 substrate turnover, NADPH consumption readout | Potency, µM (titrated, usually from 114 µM), inactives show at the top dose activity change, negative = substrate turnover | actives 0.01% (n = 390,000) | AID 588456; further: potency means the concentration at half of the fitted maximal effect; on the % scale 0 is the no-effect control and ±100 the full control effect; nearly all actives have a fitted effect of over 50% in size
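Rat TrxR1, dispensed at 90 nM, was prereduced with 400 uM NADPH (final) for 5 min at ~22 deg C, then incubated with compound 15 min before 400 uM selenite. A first-read NADPH fluorescence drop versus no-compound background flagged substrates.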
N370S GC: inhibitors or activators of N370S glucocerebrosidase for Gaucher disease. N370S GC spleen homogenate, 4MU-glucoside fluorescence. Potency, µM (top dose mostly 59.4 µM), for inactives: at the top dose activity change, negative = inhibition, hits mostly inhibitors. actives 0.092% (n = 330,000). AID 2101;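 further: potency means the concentration at half of the fitted maximal effect; 0% = full enzyme activity and -100% = no enzyme basal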
pAkt inh: inhibitors of Akt phosphorylation. Neuro2A IGF-stimulated pAkt S473 HTRF, 20 min; active compounds read low. activity change, % for hits at 50 µM. actives 0.32% (n = 360,000). AID 651550; in the data active means activity change below about -80%; inconclusive means mostly about -51% to -80%; further: on the % scale 0 is the no-effect control and ±100 the full control effect
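Neuro2A cells in DMEM with 0.5% FBS, overnight at 37 deg C, given compound at single 50 µM final, then IGF (6 nM final) for 20 min at 37 deg C. Lysed; phospho-Akt Ser473 by HTRF after 24 h, 665/615 ratio.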
* hit, by the source's call; i = inactive; u = inconclusive; x = no result shown; [ ] = remark or other dose. Unless noted, the call rests on the fitted dose curve; in most records, active means well fitted curve in the direction sought with a large enough effect; inconclusive means small, poorly fitted or top-dose-only effect, or another doubt; inactive means no such curve, though single readings can be large; an effect the other way counts as inactive or inconclusive.

SMILES	rTrxR1 inhibitor	Pin1 inh	AT treatment	TrxR1 substrate	N370S GC	pAkt inh
COc1ccc(CC(=O)n2[nH]c(=O)ccc2=O)cc1OC	3.55µM*	2.9%	3.6%	11.4%[57.1 µM]	-0.5%	i
CCOC(=O)NC1(NC2CCCCC2)Oc2ccccc2O1	31.6µM*	u	4.7%	1.3%[57.1 µM]	4.8%	x
CCOc1ccc(NC(=O)CNC(=O)c2cn(-c3ccccc3OC)c(=O)c3ccccc23)cc1	-1.6%	0.5%	1.7%	-0.2%	12.6µM*	i
CC(C)C(=O)Nc1nc(-c2ccc(S(=O)(=O)N3CCOCC3)cc2)cs1	26.5%	-5.8%	12.6µM*	12.7%	5.2%	i
CCC(C)c1ccccc1OCC(=O)Nc1ccc(S(=O)(=O)Nc2cc(C)on2)cc1 (stereo not given)	27.1%	2.4%	x	2.1%	x	x
CC(NC(=S)NCCc1ccccc1)C(c1cccs1)N1CCN(C)CC1 (stereo not given)	9.2%[57.1 µM]	-8.0%	10.9%	7.6%[57.1 µM]	11.2µM*	i
Cc1cccc(OCC(=O)NNC(=O)CCCCC(=O)NNC(=O)COc2cccc(C)c2)c1	22.5%	45.0%	8.9%	6.2%	13.3%	i
CCN(CC)CCCNC(=O)/C(=C\c1cccn1C)NC(=O)c1cccs1	-15.2%[57.1 µM]	-4.2%	-7.6%	-6.3%[57.1 µM]	-5.1%	i
c1cc2c3c(c1)CCC[N+]3(C1CCCCC1)CCC2	-17.4%	x	x	6.3%	x	x
CCN1CCOC(=O)C1CC(=O)Nc1cc(Cl)ccc1OC (stereo not given)	11.2µM*	3.9%	x	7.3%	x	x
C#CCOCCOCCOCCNc1nc(N2CCN(C(=O)CCCCCCCCCCNC(=O)[C@H](CCCCN)n3cc(CCO)nn3)CC2)nc(N2CCN(C(=O)CCCCCCCCCCNC(=O)[C@@H]([C@H](C)O)n3cc(C)nn3)CC2)n1	50.1µM*	10.9%	9.3%	6.0%	u	i
Cc1coc2cc3oc(=O)c(CC(=O)N4CCCCC4)c(C)c3cc12	7.3%	2.2%	x	1.5%	x	x
COc1ccc(OC)c(NC(=O)c2nc(S(=O)(=O)Cc3ccccc3)ncc2Cl)c1	3.55µM*	20.0%	0.5%	-1.2%	1.0%	i
OCCCNc1nc(-c2ccccc2)c2cc(Br)ccc2n1	-8.4%[57.1 µM]	-3.4%	39.8µM*	1.4%[57.1 µM]	-0.2%	i
O=C(COC(=O)/C=C/c1ccc(Br)o1)Nc1ccc2[nH]c(=O)[nH]c2c1	x	x	-8.3%	x	-0.2%	x
C=CCc1c(C)nc(-c2ccccc2)nc1N/N=C/c1ccncc1	-13.8%	-9.1%	-0.3%	-21.0%	u	i
CCOc1ccc(CN2C(=O)C(=O)c3cccc(C)c32)cc1OC	2.8%	-8.1%	x	6.1%	x	x
Cc1noc(C)c1CSc1nnc(-c2c[nH]c3ccccc23)n1-c1ccc(Cl)cc1	-12.8%[57.1 µM]	-0.6%	-5.2%	6.6%[57.1 µM]	-6.1%	-114.8%*
Cc1ccc2c(C(=O)CNC3=NCCS3)c(C)[nH]c2c1	13.7%	x	x	-0.7%	x	x
CN1CCN(NC(=O)c2ccc(Cl)c([N+](=O)[O-])c2)CC1	1.1%[57.1 µM]	3.4%	-4.0%	8.6%[57.1 µM]	-0.6%	-112.0%*
Cc1cccc(OCC(=O)Nc2ccc(O)c(-c3nc4ccccc4o3)c2)c1	14.8%	x	x	5.7%[0.0914 µM]	x	x
C=CCSc1nncn1/N=C/c1ccc(OC)cc1	-7.5%	5.5%	-3.1%	-6.5%	3.4%	-103.2%*
Cc1oc(-c2ccccc2F)nc1CS(=O)CC(=O)NC1CCCC1 (stereo not given)	28.2µM*	-4.6%	-5.7%	9.1%	7.1%	i
O=C(CN1CCSCC1)N/N=C/c1ccccc1F	15.0%	2.2%	4.7%	5.6%	14.0%	-98.1%*
CCOc1ccc(/C=C/c2nc(C#N)c(N3CCN(c4ccccc4)CC3)o2)cc1	29.7%	5.6%	x	27.2%	x	x
SMILES	rTrxR1 inhibitor	Pin1 inh	AT treatment	TrxR1 substrate	N370S GC	pAkt inh
O=C(O)Cc1cc(F)c(S(=O)(=O)N2CCN(S(=O)(=O)c3ccc4c(c3)OCCO4)CC2)cc1F	x	7.1%	x	x	x	x
CCSc1ncc(Cl)c(C(=O)Nc2ccc(S(=O)(=O)N(C)c3ccccc3)cc2)n1	20.7%	33.2%	x	-0.3%	x	x
C#CCOCCOCCOCCNc1nc(N2CCN(C(=O)[C@H](CCC(=O)O)n3cc(C(N)Cc4ccc(O)cc4)nn3)CC2)nc(N2CCN(C(=O)[C@H](CCCCN)n3cc(C(N)[C@H](C)CC)nn3)CC2)n1 (stereo not given in full)	x	x	39.8µM*	x	11.1%	x
COC(=O)c1ccccc1NC(=O)c1nc(S(=O)(=O)Cc2ccccc2F)ncc1Cl	u	-6.0%	x	7.9%	x	x
O=C1CS(=O)(=O)N(Cc2cccc(F)c2)c2ccc(Br)cc21	79.4µM*	-6.3%	0.6%	-4.2%	x	i
CS(=O)(=O)c1ccc(Sc2nc3ccccc3[nH]2)c([N+](=O)[O-])c1	-29.4%	-8.3%	-2.2%	-7.4%	1.3%	i
CSCCC(NC(=O)OCc1ccccc1)C(=O)O (stereo not given)	-0.7%	-9.9%	x	-6.8%	17.4%	-104.4%*
COC(=O)C1=C(O)/C(=C\c2ccc(CNS(=O)(=O)c3ccc(Cl)cc3)o2)N=C1C	28.2µM*	u	-6.8%	-14.8%	5.4%	i
COc1ccc2c(=O)n3nc(Nc4ccc5c(c4)CCC5)sc3nc2c1	x	-4.1%	x	x	x	x
CCn1c(C)c(C(=O)O)c2cc(OC)c3ccccc3c21	24.2%	0.3%	10µM*	56.6%	-7.8%	i
CCc1ccc(NC(=O)CN(c2ccc(OC)cc2)S(=O)(=O)c2c(C)[nH]c(=O)[nH]c2=O)cc1	10.0%	-0.6%	6.5%	-3.4%	3.16µM*	i
Cc1c(OCC(=O)N2CCC(C(=O)O)CC2)ccc2c3c(c(=O)oc12)CCC3	14.1µM*	-8.1%	3.0%	95.3%	2.7%	i
COC(=O)C1=C(C)NC(=S)NC1c1ccc(-c2cc(Cl)ccc2Cl)o1 (stereo not given)	31.6µM*	u	23.9%	2.9%	2.3%	i
O=C(CCCSc1ccccc1)Nc1nc(-c2ccccn2)cs1	2.1%	9.3%	4.8%	-2.7%	-2.5%	-106.3%*
COc1ccc(NC(=O)c2cc(-c3ccco3)nc3ccccc23)cn1	17.8µM*	-22.3%	4.5%	12.3%	x	i
O=C(NCCCc1nc2ccccc2n1Cc1ccccc1Cl)c1ccco1	-0.4%	-0.1%	x	-0.3%	x	x
CCOC(=O)c1c(C)nc2sc3c(=O)n(-c4ccc(OC)cc4)cnc3c2c1-c1ccc(OC)cc1	2.7%	-12.4%	-2.4%	-3.0%	0.4%	-110.6%*
CCC(O)c1nc2ccccc2n1Cc1cccc(Cl)c1 (stereo not given)	13.7%	0.1%	x	1.8%	x	x
COc1ccc(-c2csc(Nc3ccc(S(N)(=O)=O)cc3)n2)cc1OC	24.2%	27.8%	2.9%	5.9%	-28.8%	i
O=C1[C@H](Cc2ccccc2)NC/C=C\C[C@H](c2ccc(Cl)cc2)N1Cc1ccc(Cl)cc1	-14.0%	x	x	-10.5%	x	x
Nc1cccc(S(=O)(=O)N2CCN(S(=O)(=O)c3c(F)cccc3F)CC2)c1	x	-2.8%	x	x	x	x
CN(C)c1cccc(-c2ccnc(N3CCC(C(N)=O)CC3)n2)c1	x	-0.1%	x	x	x	x
CCN(/C(N)=N/c1nc(C)cc(C)n1)c1ccccc1	-17.9%	-2.9%	0.0%	0.6%	-23.5%	i

Bioassay records deposited in PubChem by National Center for Advancing Translational Sciences (NCATS).
